Hit rate of the full screen: of about 48,000 compounds, about 13,000 (27%) showed an effect of 50% or more. Some of the results follow.
The compounds below were run on Wolbachia pipientis (assay: Anti-Wolbachia Cell-Based Screen). Details: 5 µM.
Type: functional
Design: scale not given: in the data most compounds retested in dose-response had high values

Structure (SMILES)	Percent Effect [%]
COc1cc(N2CCCC3(CCN(c4cccnc4)C3=O)C2)ncn1.O=C(O)C(F)(F)F (centres undefined)	-87.96
N#CCCN(Cc1cccnc1)C(=O)Cc1ccc(-n2cnnn2)cc1	-0.659
CC(C)N1CCO[C@H]2CN(C(=O)c3ccc(N(C)C)cc3)C[C@H]21	-8.625
O=C(c1csc(-c2ccco2)n1)N1CCN2CCCCC2C1 (centres undefined)	-12.72
Cl.c1cnc(Nc2cncc(C3CCCN3)n2)cn1 (centres undefined)	154.6
Cc1cc(=O)[nH]c(NCCNC(=O)c2ccccc2N2CCCC2)n1	13.63
NC(=O)CN(CC(N)=O)Cc1cccc(Oc2ccccc2)c1	-1.216
CC(C)Cc1ncc2c(n1)CN(c1cc(N3CCCC3)nc(N)n1)C2	-10.3
COC(=O)c1cccn1C1CCN(Cc2cnc3ccccn23)CC1	132
O=C(NC1CC1)c1cn(C2CCN(c3cc(C4CC4)ncn3)CC2)nn1	-15.81
O=C(O)C1(Cc2cccc(-c3ccc(F)cc3)c2)CCOCC1	105.2
c1ccc2oc(CCCN3CCCC(Cn4cncn4)C3)nc2c1 (centres undefined)	99.07
COCCC(=O)N1CCC2(CCN(Cc3cccc(F)c3)CC2)CC1.O=C(O)C(F)(F)F	-14.44
O=C(NC1CCC1)[C@H]1C[C@@H]2CN(S(=O)(=O)c3ccccc3)C[C@H]1O2	5.233
CCc1cccc(OCCn2cccc(C#N)c2=O)c1	-12.24
Cc1cc(C)n(-c2ccc(C(C)NS(=O)(=O)CCCS(C)(=O)=O)cc2)n1 (centres undefined)	5.826
COc1ccc(/C=C/CN2C[C@H]3CC[C@@H]2CN(S(=O)(=O)N(C)C)C3)cc1	13.82
O=C(c1ncncc1Cl)N1CCC2(CCCC2)CC1	-11.62
O=C(CCNc1ncccn1)N1CCC(Nc2cccnn2)CC1	106.9
O=C(NCC1(N2CCOCC2)CCSC1)Nc1ccccn1 (centres undefined)	27.17
COCCCN(C)c1ncccc1I	0.1394
CSc1ccc(OC(C)C(=O)Nc2cc[nH]n2)cc1 (centres undefined)	1.482
C[S+]([O-])c1nncn1CC(=O)c1ccc(OC(F)F)cc1 (centres undefined)	-3.882
OC1(CNCCc2nc3c(s2)CCCC3)CCNC1 (centres undefined)	87.02
Cc1ccc(C(=O)N2C[C@H]3CC[C@@H]2CN(S(=O)(=O)N(C)C)C3)c(O)c1	-19.11
COC(=O)c1cccc(CN(C)Cc2ncnn2C)c1C#N	-234
O=C(N1CCOCC1)N1CCN(c2ccnc3ccsc23)CC1	30.34
Cc1noc([C@@H]2C[C@@H]3CCN(CC4CCOCC4)C[C@H]3O2)n1.O=C(O)C(F)(F)F	8.264
CC1N(CC2CC2)C(=O)COC12CCN(C(=O)c1ccno1)CC2 (centres undefined)	-9.759
